Laboratory results published in PubChem BioAssay (NCATS).
Records with an inconclusive call do not appear. Active and inactive are the calls of the source. Unless noted, calls follow the shape of the dose curve; as a rule, active = well fitted curve in the direction sought with a large enough effect; inconclusive = small, poorly fitted or top-dose-only effect, or another doubt; inactive = no such curve, though single readings can be large; an effect the other way counts as inactive or inconclusive.

Key:
[1] = biological target: Cytochrome P450 3A4 (Homo sapiens) (UniProt P08684); test: qHTS Assay for Inhibitors and Substrates of Cytochrome P450 3A4 (AID 884); also: % is scaled to controls: 0 for no effect and ±100 for the full control effect; nearly all actives have a fitted effect of over 50% in size
How it was run: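 Luminescent readout of luciferin produced by CYP3A4 (20 nM) dealkylation of Luciferin-PPXE, 25 uM (its KM). NADPH-driven reaction ran 60 min at RT after 10 min compound preincubation; data scaled to 57 uM ketoconazole as 100% inhibition.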

[2] = MultiTox-Fluor Cytotoxicity Assay - LYMP1-001 - Dead Cells (AID 946); also: potency is read from the fitted curve at half-maximal effect
How it was run: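 AC50 from Hill fit of concentration-response; data normalized to DMSO (basal) and 15 uM tetraoctylammonium bromide (100%). LYMP1-001 lymphoblastoid cells, 2500/well, 16 hr compound at 37 C; dead-cell protease fluorescence, Ex/Em 485/520.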

[3] = Cell Viability - LYMP1-002 - Assay at 16 hr (AID 948);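 also: 0% = DMSO alone and full effect = 92 µM tetraoctylammonium bromide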
How it was run: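 ATP luminescence (CellTiter-Glo) was measured after 16 hr compound exposure at 37 C of 2500 lymphoblastoid LYMP1-002 cells per well. Concentration-response curves were fitted with the Hill equation to give AC50.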

[4] = MultiTox-Fluor Cytotoxicity Assay - LYMP1-002 - Dead Cells (AID 960); also: potency is read from the fitted curve at half-maximal effect; nearly all actives have a fitted effect of over 60% in size
How it was run: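 Cells were plated, rested 5 hr, then treated with compound dilution series for 16 hr at 37 C. After adding substrate reagent and 60 min at room temperature, dead-cell protease fluorescence gave concentration-response curves fitted by the Hill equation.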

[5] = Cell Viability - LYMP1-003 - Assay at 24 hr (AID 963);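 also: plate controls were DMSO only for no effect and tetraoctylammonium bromide positive control for full effect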
How it was run: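 Cytotoxicity is scored as a concentration-dependent fall in ATP-linked luciferase signal in human lymphoblastoid LYMP1-003 cells treated 24 hr at 37 C in complete culture medium.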

[6] = Cell Viability - LYMP1-003 - Assay at 40 hr (AID 964); also: % is scaled to controls: 0 for no effect and ±100 for the full control effect; nearly all actives have a fitted effect of over 60% in size
How it was run: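 Luminescent ATP signal (CellTiter-Glo) served as the viability read-out after 40 hr compound treatment of human lymphoblastoid LYMP1-003 cells at 37 C. Decreases in ATP were fitted with the Hill equation to give AC50.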

[7] = Cell Viability - LYMP2-005 (AID 967);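 also: plate controls were DMSO only for no effect and 92 µM tetraoctylammonium bromide control for full effect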
How it was run: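 LYMP2-005 human lymphoblastoid cells (2500/well) were treated with compounds for 24 h at 37 C. Intracellular ATP was then measured by CellTiter-Glo luminescence after 30 min at room temperature. AC50 values came from Hill-equation fits of qHTS concentration-response data.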

[8] = Cell Viability - LYMP2-023 (AID 975);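 also: cellular ATP measured by luciferase luminescence as viability proxy; plate controls were DMSO only for no effect and 92 µM tetraoctylammonium bromide control for full effect; nearly all actives have a fitted effect of over 55% in size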
How it was run: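 Steps: seed 2500 human lymphoblastoid cells per well, incubate 5 hr at 37 C, add compound for 24 hr at 37 C, add CellTiter-Glo, hold 30 min at room temperature, read luminescence. AC50 derived by Hill modelling.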

[9] = Cell Viability - LYMP2-025 (AID 976);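 also: plate controls were DMSO only for no effect and tetraoctylammonium bromide control for full effect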
How it was run: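 Acute cytotoxicity is scored as a concentration-dependent fall in intracellular ATP, measured by luciferase luminescence, in human lymphoblastoid LYMP2-025 cells exposed to compound for 24 hours at 37 C. AC50 values come from standard Hill fits.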

[10] = Cell Viability - LYMP2-002 (AID 977);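 also: compound exposure lasted 24 h at 37 °C; plate controls were DMSO only for no effect and 92 µM tetraoctylammonium bromide for full effect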
How it was run: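 Human lymphoblastoid cells (2500/well) in complete medium were preincubated 5 hr at 37 C, then exposed to compounds for 24 hr at 37 C. Intracellular ATP was read by CellTiter-Glo luminescence; AC50 came from Hill-equation concentration-response fits.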

[11] = Cell Viability - LYMP2-014 (AID 983);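 also: plate controls were DMSO only for no effect and 92 µM tetraoctylammonium bromide for full effect; nearly all actives have a fitted effect of over 50% in size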
How it was run: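 Cells are plated at 2500/well and left 5 hr at 37 C. Compounds are added across a concentration range and incubated 24 hr at 37 C in complete medium. CellTiter-Glo is added, and luminescence is read after 30 min at room temperature.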

[12] = Cell Viability - LYMP1-002 - Assay at 24 hr (AID 993); also: % is scaled to controls: 0 for no effect and ±100 for the full control effect
How it was run: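 Acute toxicity is measured as concentration-dependent loss of cellular ATP in a human lymphoblastoid line (Coriell LYMP1-002) after 24 h treatment in complete medium. ATP is quantified by luciferase luminescence and AC50 derived by Hill modelling.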

[13] = Cell Viability - LYMP1-002 - Assay at 40 hr (AID 994);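 also: 0% = DMSO only and full inhibition = 92 µM tetraoctylammonium bromide; nearly all actives have a fitted effect of over 60% in size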
How it was run: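 Cells are plated at 2500 per well and rested 5 hr at 37 C. Compounds are added and incubated 40 hr at 37 C. CellTiter-Glo reagent is added for 30 min at room temperature before luminescence is read.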

[14] = qHTS for differential inhibitors of proliferation of Plasmodium falciparum line 7G8 (AID 1815);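 also: potency is read from the fitted curve at half-maximal effect; parasite growth measured after three days of incubation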
[15] = qHTS for differential inhibitors of proliferation of Plasmodium falciparum line GB4 (AID 1816); details: Potency: Plasmodium falciparum GB4 proliferation inhibition;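 also: potency is read from the fitted curve at half-maximal effect; parasite growth measured after 72 h incubation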
[16] = qHTS for differential inhibitors of proliferation of Plasmodium falciparum line 3D7 (AID 1876); also: potency is read from the fitted curve at half-maximal effect
[17] = qHTS for differential inhibitors of proliferation of Plasmodium falciparum line D10 (AID 1877);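 also: potency is read from the fitted curve at half-maximal effect; parasites grown with compound for 72 h before DNA staining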
[18] = qHTS for differential inhibitors of proliferation of Plasmodium falciparum line W2 (AID 1883); details: Potency: Plasmodium falciparum W2 proliferation inhibition;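 also: potency is read from the fitted curve at half-maximal effect; parasites grown with compound for 72 h before lysis and staining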
[19] = qHTS for differential inhibitors of proliferation of Plasmodium falciparum line HB3 (AID 1886); details: Potency: Plasmodium falciparum HB3 proliferation inhibition;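 also: potency is read from the fitted curve at half-maximal effect; parasites grown with compound for 72 h before SYBR Green readout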
[20] = Validation screen for inhibitors of Lassa infection (AID 463096; calls by dose curve; also: % is scaled to controls: 0 for no effect and ±100 for the full control effect)
[21] = Validation screen for small molecules that induce genotoxicity in human embryonic kidney (HEK293T) cells expressing luciferase-tagged ELG1 (AID 493106); also: 0% is about no effect
How it was run: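 Cells were dispensed at 2,000 per well, then 23 nL compound or DMSO was pinned in. After 16 hr at 37 °C and 5% CO2, ONE-Glo reagent was added. Luciferase activity was measured following 30 min at room temperature.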

[22] = Inducers of the Endoplasmic Reticulum Stress Response (ERSR) in human glioma: Validation (AID 504836); also: 0% is about no effect
How it was run: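 ERSR induction read as luciferase luminescence (Bright-Glo, 10 min at room temperature) in stably transfected human U87-MG glioma cells exposed to compounds for 16 h, using GRP78 as sensor.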

[23] = biological target: Estrogen receptor (Homo sapiens) (UniProt P03372); test: qHTS assay for small molecule antagonists of estrogen receptor alpha signaling (AID 588513; active = well fitted curve in the direction sought with a large enough effect in the signal ratio, with a control signal flat, not every such curve was filed as active; the % refers to the signal ratio; also: % is scaled to controls: 0 for no effect and ±100 for the full control effect)
How it was run: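 Antagonist mode: inhibition of 0.5 nM 17-beta-estradiol-driven beta-lactamase reporter in HEK 293 ER-alpha-UAS-bla cells, 18 h at 37C, CCF4 readout after 2 h at RT. Normalised to estradiol and DMSO; titration fitted to Hill.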

[24] = biological target: Peroxisome proliferator-activated receptor gamma (Homo sapiens) (UniProt P37231); test: qHTS assay for small molecule agonists of peroxisome proliferator-activated receptor gamma signaling (AID 588536; active = well fitted curve in the direction sought with a large enough effect in the signal ratio, with a control signal flat, not every such curve was filed as active; the % refers to the signal ratio;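 also: 0% = DMSO basal wells and 100% = rosiglitazone at 2 µM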)
How it was run: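 Compound treatment: 16 h, 37 C, HEK293 GeneBLAzer cells. Detection: CCF4, 2 h RT. Values: Hill-fit EC50, efficacy as % of 2 uM rosiglitazone.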

[25] = biological target: Peroxisome proliferator-activated receptor gamma (Homo sapiens) (UniProt P37231); test: qHTS assay for small molecule antagonists of peroxisome proliferator-activated receptor gamma signaling (AID 588537; active = well fitted inhibition curve with a large enough effect in the signal ratio, with a control signal flat, not every such curve was filed as active; the % refers to the signal ratio;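 also: reporter cells co-stimulated with 50 nM rosiglitazone agonist during compound treatment; % of control where 0% means no effect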)
How it was run: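 Antagonist-mode β-lactamase reporter screen run as a titration series. HEK293 PPARγ-UAS-bla cells are stimulated with rosiglitazone (50 nM final) for 16 h, then CCF4 is read at 460/530 nm. Data are scaled between DMSO and rosiglitazone and fitted to the Hill equation.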

[26] = biological target: Vitamin D3 receptor (Homo sapiens) (UniProt P11473); test: qHTS assay for small molecule antagonists of vitamin D receptor signaling (AID 588541; calls by dose curve;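 also: receptor activated by calcitriol during compound treatment; % is scaled to controls: 0 for no effect and ±100 for the full control effect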)
How it was run: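 Antagonist-mode beta-lactamase reporter assay: HEK293T VDR-UAS-bla cells were exposed to titrated compound alongside 1-alpha,25-dihydroxyvitamin D3 at 3 nM final for 16 h. Values were normalized to the 50 nM agonist control and DMSO basal, with IC50 and efficacy from Hill equation fits.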

[27] = qHTS assay for small molecule antagonists of retinoid X receptor alpha signaling (AID 588546; active = well fitted inhibition curve with a large enough effect in the signal ratio, with a control signal flat, not every such curve was filed as active; the % refers to the signal ratio); details: HEK293T RXRa-UAS-bla, beta-lactamase ratio, antagonist mode; measured here: W530 green channel, cytotoxicity proxy
How it was run: (§1)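 Beta-lactamase reporter inhibition, read as CCF4 fluorescence ratio (ex 405, em 460/530 nm) after 2 h at RT. HEK293T UAS-bla cells, 2500/well, were stimulated with 9-cis-RA at 500 or 100 nM final alongside test compound for 18 h at 37 C.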

[28] = biological target: Retinoic acid receptor RXR-alpha (Homo sapiens) (UniProt P19793); test: as above; details: HEK293T RXRa-UAS-bla, beta-lactamase ratio, antagonist mode
How it was run: as §1

[29] = biological target: Thyroid hormone receptor beta (Homo sapiens) (UniProt P10828); test: qHTS assay for small molecule antagonists of thyroid hormone receptor beta signaling (AID 588547; active = well fitted inhibition curve with a large enough effect in the signal ratio, with a control signal flat, not every such curve was filed as active; the % refers to the signal ratio); details: TR-UAS-bla HEK293, beta-lactamase ratio, antagonist mode, 18 h
How it was run: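 Inhibition of T3-driven (0.4nM final) beta-lactamase reporter activity was measured over 0.59 nM to 92 uM compound after 18 h at 37 C. The cells were GripTite HEK293 TR-UAS-bla in charcoal/dextran-stripped serum, with CCF4 ratio read-out and IC50 from Hill fits.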

[30] = qHTS assay for small molecule agonists of the antioxidant response element (ARE) signaling pathway (AID 651741; active = well fitted activation curve with a large enough effect in the signal ratio; the % refers to the signal ratio; also: potency is read from the fitted curve at half-maximal effect)
How it was run: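 Beta-lactamase reporter under ARE control in HepG2 cells, 2,000 per well, was induced by 16 h compound treatment at 37 C. Read-out was fluorescence from LiveBLAzer B/G FRET substrate after 2 h at room temperature.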

[31] = qHTS assay for small molecule disruptors of the mitochondrial membrane potential - 1 hr assay (AID 651754; calls by dose curve; also: potency is read from the fitted curve at half-maximal effect; nearly all actives have a fitted effect of over 35% in size)
How it was run: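 Loss of mitochondrial potential shifts the cationic dye from red mitochondrial aggregates to green cytoplasmic monomers. Cells (HepG2) are treated with compound for 1 hr before a 30 min dye incubation at 37C.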

[32] = qHTS assay to identify small molecules that stimulate interleukin-8 (IL-8) secretion (AID 651758; active = well fitted activation curve with a large enough effect in the signal ratio; the % refers to the signal ratio; also: 0% is about no effect)
How it was run: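 Secreted IL-8 measured homogeneously by TR-FRET (two labelled anti-IL-8 antibodies, 1-3 h at room temperature) after a 16 h, 37 C compound treatment of THP-1 cells at 2000 cells/well.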

[33] = biological target: Arylsulfatase A (Homo sapiens) (UniProt P15289); test: qHTS screen for enhancers of Arylsulfatase A (ASA1): LOPAC Validation Assay (AID 720538); also: 0% is about no effect
How it was run: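 Enhancer assay in patient-derived MLD fibroblasts carrying ASA-I179S: 48 h compound exposure at 37 C, then 14 h room-temperature pNCS turnover (0.5 mM final) in lysis buffer. Read by fluorescence at 525/598 nm after NaOH stop.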

[34] = qHTS profiling of the MIPE4 collection as inhibitors of Plasmodium falciparum (3D7) proliferation (AID 743344; call rule not given here;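 also: scaled between DMSO vehicle wells and 0.29 µM artemisinin as full inhibition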); details: P. falciparum 3D7 in erythrocytes, SYBR Green DNA fluorescence, 72 h; at 28.5 µM (top of the series) unless noted
How it was run: (§2)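 Parasite DNA was quantified by SYBR Green I fluorescence (ex 485, em 535 nm) after overnight lysis in saponin/Triton buffer at room temperature. Cultures at 0.3% parasitemia and 2.5% hematocrit were first exposed to compound for 72 h at 37 C; signals were normalised to artemisinin (0.29 uM) and vehicle wells.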

[35] = qHTS profiling of the MIPE4 collection as inhibitors of Plasmodium falciparum (DD2) proliferation (AID 743345; call rule not given here); details: P. falciparum Dd2 in erythrocytes, SYBR Green DNA, 72 h; at 28.5 µM (top of the series) unless noted
How it was run: as §2

[36] = qHTS profiling of the MIPE4 collection as inhibitors of Plasmodium falciparum (HB3) proliferation (AID 743347; call rule not given here;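 also: plate controls were DMSO vehicle wells for no effect and artemisinin wells for full effect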); details: P. falciparum HB3 in erythrocytes, SYBR Green DNA, 72 h; at 28.5 µM (top of the series) unless noted
How it was run: as §2

[37] = qHTS for Inhibitors of the Functional Ribonucleoprotein Complex (vRNP) of Lassa (LASV) Arenavirus: LASV Primary Screen - GLuc reporter signal (AID 1347082; calls by dose curve; tested in HEK293 reporter line; also: % is scaled to controls: 0 for no effect and ±100 for the full control effect; nearly all actives have a fitted effect of over 60% in size)
[38] = qHTS for Inhibitors of the Functional Ribonucleoprotein Complex (vRNP) of Lassa (LASV) Arenavirus: Viability assay - alamar blue signal for LASV Primary Screen (AID 1347083; calls by dose curve; tested in HEK293 reporter line; also: % is scaled to controls: 0 for no effect and ±100 for the full control effect; nearly all actives have a fitted effect of over 80% in size)
[39] = qHTS for Inhibitors of the Functional Ribonucleoprotein Complex (vRNP) of Lymphocytic Choriomeningitis Arenaviruses (LCMV): Viability assay - alamar blue signal for LCMV Primary Screen (AID 1347085; calls by dose curve; tested in HEK293 reporter line; also: % is scaled to controls: 0 for no effect and ±100 for the full control effect; nearly all actives have a fitted effect of over 80% in size)
[40] = biological target: Nucleoprotein (Lymphocytic choriomeningitis virus (strain Armstrong)) (UniProt P09992); test: qHTS for Inhibitors of the Functional Ribonucleoprotein Complex (vRNP) of Lymphocytic Choriomeningitis Arenaviruses (LCMV): LCMV Primary Screen - GLuc reporter signal (AID 1347086; calls by dose curve; also: % is scaled to controls: 0 for no effect and ±100 for the full control effect; nearly all actives have a fitted effect of over 70% in size)
[41] = Primary qHTS for Huh7 cytotoxicity: counterscreen for inhibitors of MERS-S pseudotyped particle cell entry (AID 1479147; calls by dose curve; also: % is scaled to controls: 0 for no effect and ±100 for the full control effect); details: outcome: dose series up to 57.1 µM unless noted
[42] = Primary qHTS for Vero E6 cytotoxicity: counterscreen for inhibitors of SARS-S pseudo-typed particle cell entry (AID 1479150; calls by dose curve); details: outcome: dose series up to 57.1 µM unless noted
[43] = Confirmatory qHTS to identify inhibitors of SARS-CoV-2 cell entry (AID 1645844; calls by dose curve)
How it was run: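 Luminescence entry read-out after 48 h: spike-pseudotyped MLV particles (Wuhan-Hu-1, 19-aa C-terminal truncation) added to compound-pretreated (1 h) HEK293-ACE2 cells; Data were normalised to bald PP and spike PP wells.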

[44] = VSVG counterscreen qHTS to identify inhibitors of SARS-CoV-2 cell entry (AID 1645847; calls by dose curve)
How it was run: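 Luminescence read after 48 h infection at 37 C with VSV-G-pseudotyped MLV particles, following 1 h compound exposure of Expi293F cells stably expressing human ACE2; scaled between bald particle and VSV-G particle wells.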

Chain of Peroxisome proliferator-activated receptor gamma (Homo sapiens) (P37231 whole entry, looked up): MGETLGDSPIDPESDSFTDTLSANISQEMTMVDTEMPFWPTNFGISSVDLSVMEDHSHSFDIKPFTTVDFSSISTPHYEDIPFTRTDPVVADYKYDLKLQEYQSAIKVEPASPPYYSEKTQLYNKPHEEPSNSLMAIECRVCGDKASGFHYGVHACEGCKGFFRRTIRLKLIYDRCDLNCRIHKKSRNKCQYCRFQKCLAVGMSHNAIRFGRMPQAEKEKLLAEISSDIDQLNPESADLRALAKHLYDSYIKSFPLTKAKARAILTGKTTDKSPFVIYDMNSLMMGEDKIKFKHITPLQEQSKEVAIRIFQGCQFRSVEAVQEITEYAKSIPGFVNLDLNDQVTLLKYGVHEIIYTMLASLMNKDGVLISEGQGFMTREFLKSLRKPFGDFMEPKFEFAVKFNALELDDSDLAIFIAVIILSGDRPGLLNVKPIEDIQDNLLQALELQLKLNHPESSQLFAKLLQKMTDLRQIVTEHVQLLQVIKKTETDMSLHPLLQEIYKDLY
Chain of Estrogen receptor (Homo sapiens) (P03372 whole entry, looked up): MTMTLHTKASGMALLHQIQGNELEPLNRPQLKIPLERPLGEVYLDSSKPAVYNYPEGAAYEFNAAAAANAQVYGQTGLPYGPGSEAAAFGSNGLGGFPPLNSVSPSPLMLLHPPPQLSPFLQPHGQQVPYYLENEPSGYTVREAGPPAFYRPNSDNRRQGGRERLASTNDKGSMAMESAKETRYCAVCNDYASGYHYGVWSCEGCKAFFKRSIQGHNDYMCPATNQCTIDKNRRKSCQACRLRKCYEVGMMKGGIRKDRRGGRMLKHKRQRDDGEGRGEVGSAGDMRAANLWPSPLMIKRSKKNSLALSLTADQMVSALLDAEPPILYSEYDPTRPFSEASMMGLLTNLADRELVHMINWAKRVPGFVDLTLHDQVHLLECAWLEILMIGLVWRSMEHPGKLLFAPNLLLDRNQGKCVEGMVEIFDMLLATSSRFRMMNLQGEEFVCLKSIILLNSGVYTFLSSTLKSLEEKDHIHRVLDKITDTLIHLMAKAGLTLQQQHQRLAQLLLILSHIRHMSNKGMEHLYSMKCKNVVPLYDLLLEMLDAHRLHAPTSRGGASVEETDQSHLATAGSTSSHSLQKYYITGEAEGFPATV
Chain of Retinoic acid receptor RXR-alpha (Homo sapiens) (P19793 whole entry, looked up): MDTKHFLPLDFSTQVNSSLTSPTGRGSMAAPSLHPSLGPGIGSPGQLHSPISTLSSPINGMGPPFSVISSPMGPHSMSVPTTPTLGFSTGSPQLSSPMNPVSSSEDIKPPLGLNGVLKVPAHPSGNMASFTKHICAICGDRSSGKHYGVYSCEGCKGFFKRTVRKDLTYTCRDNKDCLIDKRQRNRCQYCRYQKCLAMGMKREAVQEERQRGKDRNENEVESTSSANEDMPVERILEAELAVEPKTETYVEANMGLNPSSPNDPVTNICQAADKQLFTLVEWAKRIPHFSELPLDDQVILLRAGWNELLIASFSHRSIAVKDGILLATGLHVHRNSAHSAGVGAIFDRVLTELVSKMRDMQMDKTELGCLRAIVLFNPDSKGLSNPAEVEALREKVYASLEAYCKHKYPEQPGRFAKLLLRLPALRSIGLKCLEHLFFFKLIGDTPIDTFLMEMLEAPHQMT
Chain of Cytochrome P450 3A4 (Homo sapiens) (P08684 whole entry, looked up): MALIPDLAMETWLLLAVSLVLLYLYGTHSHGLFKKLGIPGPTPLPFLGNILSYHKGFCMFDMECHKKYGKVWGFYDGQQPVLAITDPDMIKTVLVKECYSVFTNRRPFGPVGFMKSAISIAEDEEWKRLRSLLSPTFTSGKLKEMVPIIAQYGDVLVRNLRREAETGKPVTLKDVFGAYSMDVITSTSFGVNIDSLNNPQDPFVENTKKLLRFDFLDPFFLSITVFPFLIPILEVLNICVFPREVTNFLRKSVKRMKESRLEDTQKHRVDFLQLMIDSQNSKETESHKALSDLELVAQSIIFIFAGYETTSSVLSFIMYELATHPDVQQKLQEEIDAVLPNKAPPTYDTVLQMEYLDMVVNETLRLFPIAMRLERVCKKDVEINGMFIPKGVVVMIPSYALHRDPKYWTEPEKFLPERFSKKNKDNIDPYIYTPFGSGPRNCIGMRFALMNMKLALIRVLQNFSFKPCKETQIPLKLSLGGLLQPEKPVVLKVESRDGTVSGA
Chain of Nucleoprotein (Lymphocytic choriomeningitis virus (strain Armstrong)) (P09992 whole entry, looked up): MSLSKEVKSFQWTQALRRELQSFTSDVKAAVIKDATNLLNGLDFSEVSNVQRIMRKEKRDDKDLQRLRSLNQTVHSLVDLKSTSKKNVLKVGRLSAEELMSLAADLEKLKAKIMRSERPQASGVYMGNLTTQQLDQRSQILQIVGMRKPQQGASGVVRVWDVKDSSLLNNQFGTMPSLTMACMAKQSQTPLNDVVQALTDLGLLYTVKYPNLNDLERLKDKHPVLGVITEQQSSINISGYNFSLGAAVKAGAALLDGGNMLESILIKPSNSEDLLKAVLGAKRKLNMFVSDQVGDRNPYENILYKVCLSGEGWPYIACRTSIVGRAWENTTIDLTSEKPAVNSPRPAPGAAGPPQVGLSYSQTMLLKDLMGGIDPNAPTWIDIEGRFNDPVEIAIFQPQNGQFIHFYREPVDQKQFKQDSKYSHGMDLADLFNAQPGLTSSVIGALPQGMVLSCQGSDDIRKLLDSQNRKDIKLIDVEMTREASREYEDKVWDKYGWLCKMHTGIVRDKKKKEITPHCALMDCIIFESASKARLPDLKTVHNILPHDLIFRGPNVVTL
Chain of Thyroid hormone receptor beta (Homo sapiens) (P10828 whole entry, looked up): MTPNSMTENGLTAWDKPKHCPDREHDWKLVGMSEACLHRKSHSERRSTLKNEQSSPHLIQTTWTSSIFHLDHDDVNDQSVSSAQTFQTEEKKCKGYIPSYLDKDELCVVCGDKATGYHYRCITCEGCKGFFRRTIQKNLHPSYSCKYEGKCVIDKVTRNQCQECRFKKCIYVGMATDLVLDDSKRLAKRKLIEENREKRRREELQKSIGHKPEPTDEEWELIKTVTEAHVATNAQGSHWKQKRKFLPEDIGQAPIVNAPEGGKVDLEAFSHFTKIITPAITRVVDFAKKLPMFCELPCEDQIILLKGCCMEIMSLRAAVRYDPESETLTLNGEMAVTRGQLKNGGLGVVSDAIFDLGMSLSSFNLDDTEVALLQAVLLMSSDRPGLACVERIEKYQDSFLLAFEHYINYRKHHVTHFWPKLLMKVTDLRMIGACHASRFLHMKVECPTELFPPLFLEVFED
Chain of Vitamin D3 receptor (Homo sapiens) (P11473 whole entry, looked up): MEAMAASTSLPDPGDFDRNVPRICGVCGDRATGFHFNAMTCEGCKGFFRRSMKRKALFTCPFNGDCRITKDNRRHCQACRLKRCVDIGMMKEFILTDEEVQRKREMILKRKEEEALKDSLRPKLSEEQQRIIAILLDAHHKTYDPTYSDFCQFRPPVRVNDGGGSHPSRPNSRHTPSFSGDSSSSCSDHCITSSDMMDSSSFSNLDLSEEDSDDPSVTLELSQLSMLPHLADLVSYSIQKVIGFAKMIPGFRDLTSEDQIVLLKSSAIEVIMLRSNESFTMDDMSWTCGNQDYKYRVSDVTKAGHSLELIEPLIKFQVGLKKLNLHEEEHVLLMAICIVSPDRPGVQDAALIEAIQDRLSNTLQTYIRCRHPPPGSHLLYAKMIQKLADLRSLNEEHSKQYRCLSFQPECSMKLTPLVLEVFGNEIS
Chain of Arylsulfatase A (Homo sapiens) (P15289 whole entry, looked up): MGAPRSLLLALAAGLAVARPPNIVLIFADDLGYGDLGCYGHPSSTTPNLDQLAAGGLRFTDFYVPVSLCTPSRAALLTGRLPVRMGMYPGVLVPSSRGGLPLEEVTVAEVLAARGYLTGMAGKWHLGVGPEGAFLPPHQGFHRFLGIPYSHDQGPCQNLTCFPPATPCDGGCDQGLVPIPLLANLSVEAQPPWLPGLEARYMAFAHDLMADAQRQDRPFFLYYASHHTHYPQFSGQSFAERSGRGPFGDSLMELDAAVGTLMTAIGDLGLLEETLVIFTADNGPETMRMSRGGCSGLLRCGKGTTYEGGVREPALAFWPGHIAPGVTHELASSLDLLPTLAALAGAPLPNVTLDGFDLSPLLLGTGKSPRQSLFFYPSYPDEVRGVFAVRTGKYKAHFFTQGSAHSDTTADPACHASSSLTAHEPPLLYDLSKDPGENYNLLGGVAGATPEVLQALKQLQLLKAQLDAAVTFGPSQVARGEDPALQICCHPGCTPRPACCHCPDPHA

CC(=O)[C@H]1CC[C@H]2[C@@H]3CCC4=CC(=O)CC[C@]4(C)[C@H]3CC[C@]12C
active: Potency [2] 50.1 µM | Potency [4] 10 µM | Potency [14] 8.91 µM | Potency [15] 12.6 µM | Potency [16] 11.2 µM | Potency [17] 12.6 µM | Potency [18] 7.94 µM | Potency [19] 8.91 µM | Potency [28] 35.5 µM | Potency [30] 37.6 µM | Potency [31] 11.9 µM | Potency [43] 24.1 µM | Potency [44] 17.1 µM
inactive: Potency [1] | outcome [3] | outcome [5] | Potency [6] | outcome [7] | outcome [8] | outcome [9] | outcome [10] | outcome [11] | outcome [12] | Potency [13] | Potency [20] | outcome [21] | outcome [22] | Potency [23] | outcome [24] | Potency [25] | outcome [26] | activity change % (negative = inhibition) [29] -26.1% | Potency [32] | Potency [33] | Potency [37] | Potency [38] | Potency [39] | Potency [40] | outcome [41] | outcome [42]
38.5%: parasite growth, % of DMSO control [34]
31%: growth, % of control [36]
85%: parasite growth remaining, % of DMSO control (lower = more inhibition) [35]
1.42%: max response [27]
